MPTP inh – permeability transition pore inhibition. isolated mouse mitochondria, Ca2+ swelling absorbance, 30 min. inhibition, % at 10 µM. 1.4% of 360,000 active;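 active = inhibition of 50% or more, scaled per plate between neutral and stimulator controls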
CSC inhib – cancer stem cell inhibition. cancer stem cell-like cells viability, luminescence. inhibition, % at 7.5 µM. 1.1% of 300,000 active. AID 2717; in the data active = inhibition above about 75%; inconclusive = no clear call, values can overlap the other calls; tested in HMLE shEcad cells
Beta cell apopt – beta cell apoptosis inhibition; INS-1E cytokine-induced death, ATP luminescence, 48 h; percent of positive-control rescue, neutral wells zero; protection from apoptosis, % (concentration not given with the values); 0.8% of 300,000 active; AID 435005;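 active = Every replicate reaches about 75%, or at least half do and their mean reaches it too, limit read from the data; inconclusive = At least half of replicates reach the limit but their mean does not; inactive = Under half of replicates reach the limit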;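 note: higher means more ATP so stronger rescue from cytokine killing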
Mdm2 MdmX PPI – inhibitors of human Mdm2/MdmX interaction. 3% of 330,000 active. SaOS-2 split-luciferase Mdm2/MdmX complementation, luminescence. inhibition, % at 8 µM. O15151+Q00987;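 active = inhibition of at least 50% at 8 µM in the primary screen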
Target sequence (O15151 whole entry, looked up): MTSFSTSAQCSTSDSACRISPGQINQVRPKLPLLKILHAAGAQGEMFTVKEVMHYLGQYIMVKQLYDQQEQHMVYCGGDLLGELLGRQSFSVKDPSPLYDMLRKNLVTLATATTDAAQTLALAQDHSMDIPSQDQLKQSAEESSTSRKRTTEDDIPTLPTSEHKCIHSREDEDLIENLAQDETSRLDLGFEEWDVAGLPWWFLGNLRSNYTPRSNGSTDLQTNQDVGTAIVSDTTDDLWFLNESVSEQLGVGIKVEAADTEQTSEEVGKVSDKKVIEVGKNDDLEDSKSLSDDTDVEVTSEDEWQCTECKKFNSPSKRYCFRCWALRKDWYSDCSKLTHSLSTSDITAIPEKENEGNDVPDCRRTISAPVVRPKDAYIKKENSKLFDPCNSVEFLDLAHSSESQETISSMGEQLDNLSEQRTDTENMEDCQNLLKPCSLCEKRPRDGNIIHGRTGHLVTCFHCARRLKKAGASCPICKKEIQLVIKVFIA
Target sequence (Q00987 whole entry, looked up): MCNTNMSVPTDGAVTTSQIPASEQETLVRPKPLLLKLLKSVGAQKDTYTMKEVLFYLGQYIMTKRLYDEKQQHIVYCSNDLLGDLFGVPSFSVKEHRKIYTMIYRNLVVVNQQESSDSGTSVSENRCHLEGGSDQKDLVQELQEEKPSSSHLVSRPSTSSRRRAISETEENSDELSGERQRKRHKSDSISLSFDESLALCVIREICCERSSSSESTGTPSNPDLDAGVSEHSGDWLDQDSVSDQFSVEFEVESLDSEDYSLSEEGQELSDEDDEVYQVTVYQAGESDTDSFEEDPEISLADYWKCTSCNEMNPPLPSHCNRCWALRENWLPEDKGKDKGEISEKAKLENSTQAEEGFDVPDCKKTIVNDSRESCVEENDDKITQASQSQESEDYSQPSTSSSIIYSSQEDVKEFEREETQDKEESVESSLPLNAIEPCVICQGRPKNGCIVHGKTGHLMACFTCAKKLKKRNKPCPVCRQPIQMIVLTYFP
NR3A LBD binder – modulates the human NR3A ligand-binding domain. NR3A LBD differential scanning fluorimetry, Tm shift; 0% = protein alone, 100% = glycine-bound protein. Tm shift relative to glycine control, % at 25 µM. 2.5% of 340,000 active. AID 1259313;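 active = melting temperature shift of at least 10% of the positive control shift, at one fixed dose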
SKKanGAS inh – inhibitors of SKKanGAS S. pyogenes growth in kanamycin (SK-promoter or general growth effect) | inhibition, % at 7.5 µM | 1.3% of 300,000 active | BacTiter-Glo, 6 h;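 active = mean replicate score, as percent of positive control median, at least 50; inconclusive = mean below 50 but one replicate at or above 50; inactive = mean and every replicate below 50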;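 note: strain carries kanamycin resistance gene driven by streptokinase promoter and grows in 40 µg/ml kanamycin; loss of luminescence reflects streptokinase promoter inhibition or plain growth inhibition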
Numbers stand for hits; n = inactive; u = inconclusive; x = no result shown. Shown are actives, neighbours in structure and some others; about 6.9% of the full set was active somewhere.

SMILES | MPTP inh | CSC inhib | Beta cell apopt | Mdm2 MdmX PPI | NR3A LBD binder | SKKanGAS inh
Cc1cccc(OCCNC(=S)NC(=O)c2cncc(Br)c2)c1 | n | n | x | n | 10.0 | n
CC(C)OCCCNc1ncnc2c1[nH]c1ccccc12 | n | x | 125.2 | n | n | n
C=CCN(C(=O)CCC(=O)Nc1cc(C)on1)C(C(=O)NC1CCCC1)c1ccc(C)cc1 (centres undefined) | n | n | n | n | n | n
O=C(Nc1nc2ccccc2n1CCN1CCOCC1)c1ccc(COc2ccccc2Br)o1 | n | n | n | n | n | 50
O/N=C/c1ccnc(SCc2ccc(Cl)cc2)n1 | n | 80 | x | n | n | n
COc1cccc(CNC(=O)c2ccccc2NC(=O)C2=C(C)OCCS2)c1OC | n | n | n | n | 112 | n
CCc1ccc(-c2nc(CS(=O)CC(=O)NCc3ccc4c(c3)OCO4)c(C)o2)cc1 (centres undefined) | n | n | n | n | n | n
COc1cccc(OCCOc2ccc(/C=C3/SC(=S)NC3=O)cc2)c1 | n | n | n | x | 10 | n
Cc1c(C(=O)Nc2ccc(C(F)(F)F)cc2)sc2ncn(CC(=O)N3CCN(c4ccccn4)CC3)c(=O)c12 | n | n | x | n | 23 | n
CCOC(=O)c1cn(CC)c2cc(Cl)c([N+](=O)[O-])cc2c1=O | n | n | n | n | 11.6 | n
c1ccc(Nc2nc3ccccc3[nH]2)nc1 | n | n | x | n | n | 62
COc1ccc(Cl)cc1NC(=S)N(CCCN1CCOCC1)Cc1cn(C)c2ccccc12 | n | n | n | n | n | n
CC(C)C1OC2c3cccc4cccc(c34)C2N1c1ccccc1 (centres undefined) | n | n | n | n | n | 80
O=[N+]([O-])c1ccc(/C=N/Nc2cc(Cl)nc(-c3ccccc3)n2)cc1 | n | n | n | n | n | n
COc1cc2nc(SCc3ccc(C(F)(F)F)cc3)n(Cc3cccs3)c(=N)c2cc1OC | n | n | n | n | 24.4 | n
O=C(Nc1ccc(OC(F)F)cc1)c1ncc(Cl)c(Cl)c1Cl | n | n | n | n | n | n
COc1ccc(Nc2nc(NCc3ccco3)nc(N/N=C/c3ccccc3F)n2)cc1 | n | x | n | n | 16 | n
FC(F)(F)c1nnc(N2CCN(c3ccc(Cl)cc3)CC2)s1 | n | n | n | n | n | n
Cc1cccc(NS(=O)(=O)c2cc(NC(=O)CC(=O)c3ccc([N+](=O)[O-])cc3)ccc2C)c1 | x | x | x | x | x | n
COc1cc2c(cc1NC(=O)c1ccc3c(c1)OCO3)oc1ccccc12 | n | n | n | n | 26 | n
CC(=O)Nc1ccc(-c2ccnc3c2CC(C)(C(=O)Nc2cccc(C(F)(F)F)c2)O3)cc1 (centres undefined) | n | x | x | x | x | x
Oc1c(Cl)cc(Cl)cc1C(C#Cc1ccccc1)N1CCOCC1 (centres undefined) | n | n | n | n | n | 90
COc1cc(/C=C/c2noc(-c3ccccc3O)n2)ccc1OC(C)=O | n | 103 | n | n | n | n
CCOC(=O)c1nc(Nc2cc(Cl)ccc2OC)c2ccccc2n1 | n | n | n | n | 10.0 | n
CC(=NNC(=O)c1ccncc1)c1ccccc1Cl | n | x | x | x | n | x
SMILES | MPTP inh | CSC inhib | Beta cell apopt | Mdm2 MdmX PPI | NR3A LBD binder | SKKanGAS inh
C=CCc1cccc(CNc2nc3ccccc3n2CC)c1O | n | x | n | n | n | n
CCCc1nc2oc3cc(OC)ccc3c(=O)c2c(=O)n1Cc1ccco1 | n | n | n | n | n | n
Cc1sc2ncnc(SCC(=O)N3CCCC(C(F)(F)F)C3)c2c1C (centres undefined) | n | n | x | n | n | 55
O=C(NC(=S)NNC(=O)[C@H]1C[C@@H]1c1ccccc1)c1cccc(F)c1 | n | n | n | n | n | 99.2
Cc1ccc(-c2c(C(=O)N/N=C/c3c[nH]c4ccccc34)nnn2-c2nonc2N)cc1 | n | n | n | n | 26 | n
Oc1ccc(Br)cc1CNc1cnc2ccccc2c1 | n | n | n | n | n | n
O=C(NCCN1C(=O)S/C(=C\c2ccc(Cl)c(Cl)c2)C1=O)c1cnccn1 | n | n | n | n | n | n
Cc1ccc(S(=O)(=O)Nc2ccc(N(C)S(=O)(=O)c3ccc(C)cc3)cc2)cc1 | n | n | n | n | n | n
O=C(NCc1cccc(Cl)c1)c1ccc(CS(=O)Cc2ccccc2Cl)o1 (centres undefined) | n | n | n | n | n | n
CCCCN(C(=O)C1CC(=O)N(Cc2ccc(C)cc2)C1)c1c(N)n(CC(C)C)c(=O)[nH]c1=O (centres undefined) | n | n | n | n | n | n
CN1CCN(c2ncnc3c2[nH]c2ccc(F)cc23)CC1 | n | n | n | n | n | n
COC(=O)c1ccccc1OC(=O)c1cccnc1 | n | n | n | n | n | n
Cc1ccc(NS(=O)(=O)c2ccc(OCC(=O)NCC3CCCO3)cc2)cc1 (centres undefined) | n | n | n | n | n | n
N#C/C(=C/c1ccc(N2CCCCCC2)o1)c1ccc(Cl)cc1 | n | n | 81.0 | n | n | n
O=C(NCC1CCCN1S(=O)(=O)c1cccs1)C(=O)Nc1ccc(F)cc1 (centres undefined) | n | n | n | n | n | n
O=C1C=CC(=O)N1CCCCCCN1C(=O)C=CC1=O | x | 102 | n | x | n | x
COc1ccc(/C=C/C(=O)Oc2ccc(/C=N\NC(=O)c3ccc(F)cc3)cc2)cc1 | n | n | n | n | 15 | n
O=C(Cn1cnc([N+](=O)[O-])c1)NCCc1ccccc1 | n | n | n | n | n | n
COc1ccc(-c2cc3ccc(OC(C)C(=O)O)cc3oc2=O)cc1 (centres undefined) | n | n | n | n | n | n
O=C(Nc1ccccc1Cl)c1ccccc1Oc1ccc(C(F)(F)F)cc1[N+](=O)[O-] | n | n | n | n | 12 | n
Cn1c(=O)c2[nH]c(N3CCN(c4cccc(O)c4)CC3)nc2n(C)c1=O | n | n | n | n | n | n
O=C(NC1=C(Nc2ccc(Cl)cc2)C(=O)c2ccccc2C1=O)c1ccccc1 | n | n | 117 | n | n | n
CCOc1ccc(Br)cc1C(=O)N/N=C/c1c[nH]c2ccccc12 | n | n | n | n | 10 | n
C/C(=N\NC(=O)C(=O)Nc1ccc(C)cc1)c1ccncc1 | n | n | n | n | n | n
O=c1c2c(n3nnnc3n1Cc1ccccc1)-c1ccccc1CC21CCCC1 | n | n | n | n | n | 65
COc1ccc2oc(C(=O)Nc3nc4ccccc4[nH]3)c(C)c2c1 | n | n | n | n | n | 78
O=C(COc1ccc(-c2nnco2)cc1)Nc1c(F)cccc1F | n | n | n | n | 14 | n
Cc1nnc(N/N=C/c2cc(C)n(-c3ccc(F)cc3)c2C)n1N | n | n | n | n | 12 | n

Compound activity deposited in PubChem BioAssay by several laboratories.
